# Measured values as given in ChEMBL document CHEMBL4513158, “CO-ADD screening of RKDF (India) compounds”.
# Results with a measured potency or affinity are listed apart.
# What was measured:
# Staphylococcus aureus = conditions: Concentration 32 ug.mL-1; ASSAY_TEST Inhibition of Bacterial Growth; detection method Absorption (OD600); MEDIA CAMHB; plate type 384well; NBS; CORNING #3640; time 18 hr
# Escherichia coli = conditions: Concentration 32 ug.mL-1; ASSAY_TEST Inhibition of Bacterial Growth; detection method Absorption (OD600); MEDIA CAMHB; plate type 384well; NBS; CORNING #3640; time 18 hr
SMILES,Inhibition (Staphylococcus aureus) [%],Inhibition (Escherichia coli) [%]
CN(C)C(=N)NC(=N)N.Cl [METFORMIN HYDROCHLORIDE],23.29,
C=C[C@H]1[C@H](O[C@@H]2O[C@H](CO)[C@@H](O)[C@H](O)[C@H]2O)OC=C2C(=O)OCC[C@]21O [SWERTIAMARIN],25.69,13.89
